# “And” between values parts separate entries of the source, which are not always exact repeats. Identical values can stand only once. Like-named read-outs stand apart in the source and are kept apart here.
# Key:
# [1] = tested on: EPHB6; conditions: concentration: 1 μM, replicates: in singlicate, n = 1
# [2] = tested on: ERBB2; conditions: concentration: 1 μM, replicates: in singlicate, n = 1
# [3] = tested on: ERBB3; conditions: concentration: 1 μM, replicates: in singlicate, n = 1
# [4] = tested on: ERBB4; conditions: concentration: 1 μM, replicates: in singlicate, n = 1
# [5] = tested on: T1, ERK1; conditions: concentration: 1 μM, replicates: in singlicate, n = 1
# T1 construct: gene MAPK3
# [6] = tested on: T2, ERK2; conditions: concentration: 1 μM, replicates: in singlicate, n = 1
# T2 construct: gene MAPK1
# [7] = tested on: T3, ERK3; conditions: concentration: 1 μM, replicates: in singlicate, n = 1
# T3 construct: gene MAPK6
# [8] = tested on: T4, ERK4; conditions: concentration: 1 μM, replicates: in singlicate, n = 1
# T4 construct: gene MAPK4
# [9] = tested on: T5, ERK5; conditions: concentration: 1 μM, replicates: in singlicate, n = 1
# T5 construct: gene MAPK7
# [10] = tested on: T6, ERK8; conditions: concentration: 1 μM, replicates: in singlicate, n = 1
# T6 construct: gene MAPK15
# [11] = tested on: ERN1; conditions: concentration: 1 μM, replicates: in singlicate, n = 1
# [12] = tested on: T7, FAK; conditions: concentration: 1 μM, replicates: in singlicate; n = 1
# T7 construct: gene PTK2
# [13] = tested on: FER; conditions: concentration: 1 μM, replicates: in singlicate, n = 1
# [14] = tested on: FES; conditions: concentration: 1 μM, replicates: in singlicate, n = 1
# [15] = tested on: FGFR1; conditions: concentration: 1 μM, replicates: in singlicate, n = 1
# [16] = tested on: FGFR2; conditions: concentration: 1 μM, replicates: in singlicate; n = 1
# [17] = tested on: FGFR3; conditions: concentration: 1 μM, replicates: in singlicate, n = 1
# [18] = tested on: FGFR4; conditions: concentration: 1 μM, replicates: in singlicate, n = 1
# [19] = tested on: FGR; conditions: concentration: 1 μM, replicates: in singlicate, n = 1
# [20] = tested on: FLT1; conditions: concentration: 1 μM, replicates: in singlicate, n = 1
# 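Note: KINOMEscan kinase panel screen.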
compound,measurement,setting,value
Cc1ccc(C(=O)NCC(N)=O)cc1-n1c(C)cc(OCc2ccc(F)cc2F)c(Br)c1=O,%Inh,[1],6%
same,%Inh,[2],36%
same,%Inh,[3],0%
same,%Inh,[4],0%
same,%Inh,[5],6%
same,%Inh,[6],0%
same,%Inh,[7],0%
same,%Inh,[8],0%
same,%Inh,[9],13%
same,%Inh,[10],13%
same,%Inh,[11],0%
same,%Inh,[12],7%
same,%Inh,[13],6%
same,%Inh,[14],23%
same,%Inh,[15],51%
same,%Inh,[16],32%
same,%Inh,[17],21%
same,%Inh,[18],19%
same,%Inh,[19],25%
same,%Inh,[20],0%
Cl.Cl.Cl.Fc1ccc(-c2ncn(C3CCNCC3)c2-c2ccnc(Nc3ccccc3)n2)cc1 [SB-238039],%Inh,[1]; 1 µM,3% and 0%
same,%Inh,[2]; 1 µM,92% and 79%
same,%Inh,[3]; 1 µM,67% and 7%
same,%Inh,[4]; 1 µM,47% and 46%
same,%Inh,[5]; 1 µM,60% and 11%
same,%Inh,[6]; 1 µM,37% and 26%
same,%Inh,[7]; 1 µM,0% and 18%
same,%Inh,[8],0%
same,%Inh,[9]; 1 µM,46% and 0%
same,%Inh,[10]; 1 µM,0% and 10%
same,%Inh,[11]; 1 µM,19% and 6%
same,%Inh,[12],0%
same,%Inh,[13]; 1 µM,0% and 1%
same,%Inh,[14],0%
same,%Inh,[15]; 1 µM,11% and 0%
same,%Inh,[16],0%
same,%Inh,[17],0%
same,%Inh,[18],0%
same,%Inh,[19]; 1 µM,60% and 41%
same,%Inh,[20]; 1 µM,7% and 25%
CC(C)(CN)c1nc(-c2ccc(Cl)c(O)c2)c(-c2ccncc2)[nH]1.O=C(O)C(F)(F)F [SB-477794],%Inh,[1]; 1 µM,2% and 28%
same,%Inh,[2]; 1 µM,83% and 80%
same,%Inh,[3]; 1 µM,42% and 45%
same,%Inh,[4]; 1 µM,26% and 35%
same,%Inh,[5]; 1 µM,0% and 11%
same,%Inh,[6],0%
same,%Inh,[7]; 1 µM,20% and 0%
same,%Inh,[8]; 1 µM,13% and 20%
same,%Inh,[9]; 1 µM,32% and 56%
same,%Inh,[10],0%
same,%Inh,[11]; 1 µM,1% and 22%
same,%Inh,[12],0%
same,%Inh,[13]; 1 µM,12% and 31%
same,%Inh,[14]; 1 µM,0% and 22%
same,%Inh,[15]; 1 µM,24% and 54%
same,%Inh,[16],0%
same,%Inh,[17]; 1 µM,8% and 33%
same,%Inh,[18]; 1 µM,18% and 0%
same,%Inh,[19]; 1 µM,95.3% and 94.8%
same,%Inh,[20]; 1 µM,82% and 80%
COc1ccc(COc2cc(-n3cnc4ccccc43)sc2C(N)=O)cc1 [GSK1024304],%Inh,[1],0%
same,%Inh,[2],28%
same,%Inh,[3],0%
same,%Inh,[4],24%
same,%Inh,[5],5%
same,%Inh,[6],0%
same,%Inh,[7],15%
same,%Inh,[8],13%
same,%Inh,[9],8%
same,%Inh,[10],0%
same,%Inh,[11],2%
same,%Inh,[12],0%
same,%Inh,[13],6%
same,%Inh,[14],16%
same,%Inh,[15],0%
same,%Inh,[16],0%
same,%Inh,[17],1%
same,%Inh,[18],0%
same,%Inh,[19],10%
same,%Inh,[20],24%
COCCNC(=O)c1ccc(-c2cc(C(=O)NC3CC3)cc(F)c2C)cc1 [GW868318],%Inh,[1],23%
same,%Inh,[2],13%
same,%Inh,[3],29%
same,%Inh,[4],8%
same,%Inh,[5],2%
same,%Inh,[6],25%
same,%Inh,[7],6%
same,%Inh,[8],8%
same,%Inh,[9],0%
same,%Inh,[10],29%
same,%Inh,[11],38%
same,%Inh,[12],3%
same,%Inh,[13],1%
same,%Inh,[14],32%
same,%Inh,[15],17%
same,%Inh,[16],3%
same,%Inh,[17],7%
same,%Inh,[18],3%
same,%Inh,[19],32%
same,%Inh,[20],7%
Cc1cccc(-c2nc(Nc3ccc4ncsc4c3)c3ccccc3n2)n1 [GW867588],%Inh,[1],0%
same,%Inh,[2],6%
same,%Inh,[3],21%
same,%Inh,[4],25%
same,%Inh,[5],0%
same,%Inh,[6],2%
same,%Inh,[7],0%
same,%Inh,[8],0%
same,%Inh,[9],0%
same,%Inh,[10],0%
same,%Inh,[11],38%
same,%Inh,[12],3%
same,%Inh,[13],0%
same,%Inh,[14],13%
same,%Inh,[15],0%
same,%Inh,[16],0%
same,%Inh,[17],0%
same,%Inh,[18],0%
same,%Inh,[19],17%
same,%Inh,[20],0%
[2H]C([2H])(c1cccc(C(F)(F)F)c1C)n1ccn2c(=O)nc(N3CCOCC3)cc12 [GSK2336394],%Inh,[1],11%
same,%Inh,[2],20%
same,%Inh,[3],0%
same,%Inh,[4],24%
same,%Inh,[5],0%
same,%Inh,[6],0%
same,%Inh,[7],0%
same,%Inh,[8],0%
same,%Inh,[9],0%
same,%Inh,[10],0%
same,%Inh,[11],0%
same,%Inh,[12],0%
same,%Inh,[13],33%
same,%Inh,[14],0%
same,%Inh,[15],7%
same,%Inh,[16],16%
same,%Inh,[17],14%
same,%Inh,[18],5%
same,%Inh,[19],12%
same,%Inh,[20],22%
Cl.Oc1cccc(Nc2ccnc3cc(-c4ccncc4)ccc23)c1 [GW494601],%Inh,[1],86%
same,%Inh,[2],0%
same,%Inh,[3],40%
same,%Inh,[4],38%
same,%Inh,[5],0%
same,%Inh,[6],0%
same,%Inh,[7],2%
same,%Inh,[8],26%
same,%Inh,[9],0%
same,%Inh,[10],0%
same,%Inh,[11],21%
same,%Inh,[12],0%
same,%Inh,[13],23%
same,%Inh,[14],0%
same,%Inh,[15],59%
same,%Inh,[16],0%
same,%Inh,[17],12%
same,%Inh,[18],12%
same,%Inh,[19],98.1%
same,%Inh,[20],94.4%
COc1cc(Nc2nccc(N3CCC(NC(=O)c4cccc(NC(C)=O)c4)C3)n2)cc(OC)c1OC (stereo not drawn) [GSK1379754],%Inh,[1],78%
same,%Inh,[2],16%
same,%Inh,[3],0%
same,%Inh,[4],1%
same,%Inh,[5],0%
same,%Inh,[6],14%
same,%Inh,[7],0%
same,%Inh,[8],1%
same,%Inh,[9],0%
same,%Inh,[10],0%
same,%Inh,[11],22%
same,%Inh,[12],0%
same,%Inh,[13],6%
same,%Inh,[14],11%
same,%Inh,[15],21%
same,%Inh,[16],21%
same,%Inh,[17],25%
same,%Inh,[18],6%
same,%Inh,[19],27%
same,%Inh,[20],44%
